Laboratory results reported in PubChem BioAssay (EPA / NIEHS).
Active and inactive are the calls of the source. The calls were made as follows: active = hit-call score of the fitted dose curve at least 0.9, where 1 is the maximum; inactive = score below 0.9.

Experiments:
[1] = target: Transcription factor E2F1 (Homo sapiens) (UniProt Q01094); assay: ATG_E2F_CIS: Attagene CIS-FACTORIAL HepG2 Assay for human E2F Transcription Factor 1 (AID 2282935); conditions: HepG2 Attagene cis-reporter, E2F reporter RNA transcripts; actives raise or lower the signal
Chain of Transcription factor E2F1 (Homo sapiens) (Q01094 whole entry, looked up): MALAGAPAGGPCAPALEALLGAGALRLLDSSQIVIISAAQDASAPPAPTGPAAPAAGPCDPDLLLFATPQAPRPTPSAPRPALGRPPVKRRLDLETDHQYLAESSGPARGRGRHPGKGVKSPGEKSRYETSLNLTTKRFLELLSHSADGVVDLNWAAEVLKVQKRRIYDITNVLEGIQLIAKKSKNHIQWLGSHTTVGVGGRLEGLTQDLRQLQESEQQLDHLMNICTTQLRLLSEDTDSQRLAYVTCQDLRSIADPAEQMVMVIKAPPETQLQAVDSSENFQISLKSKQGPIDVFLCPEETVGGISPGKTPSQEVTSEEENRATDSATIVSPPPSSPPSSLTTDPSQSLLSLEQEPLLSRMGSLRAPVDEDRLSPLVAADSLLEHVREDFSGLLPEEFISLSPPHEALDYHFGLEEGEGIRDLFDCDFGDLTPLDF
In short: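 Gain or loss of reporter transcript, fitted against DMSO, reflects E2F1-driven transcription. Transiently transfected HepG2 dosed 24 h before RNA isolation. Quantified by fluorescent RT-PCR products separated by capillary electrophoresis.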

[2] = ATG_E_Box_CIS: Attagene CIS-FACTORIAL HepG2 Assay for human Enhancer Box (E-box) (AID 2282936); conditions: HepG2 E-box cis-reporter transcription, actives raise or lower the signal
In short: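 E-box-driven reporter transcripts measured in transiently transfected HepG2 after 24 h exposure: RNA reverse-transcribed, PCR-amplified, fluorescently labelled, digested and resolved by capillary electrophoresis. Gain or loss relative to DMSO.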

[3] = ATG_M_61_CIS: Attagene CIS-FACTORIAL HepG2 Assay for M61 Transcription Factor (Internal Marker) (AID 2282937); conditions: HepG2 Attagene CIS-FACTORIAL M61 internal marker reporter; actives raise or lower the signal
In short: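 HepG2 cells transiently transfected with cis-element-driven multiple reporter transcription units, dosed for 24 h. Reporter mRNA measured by RT-PCR, 6-FAM primer-extension labelling, HpaI digestion and capillary electrophoresis; bidirectional fit versus DMSO baseline.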

[4] = ATG_EGR_CIS: Attagene CIS-FACTORIAL HepG2 Assay for human Early Growth Response 1 (EGR1) (AID 2282938); conditions: HepG2 Attagene CIS-FACTORIAL EGR reporter mRNA; actives raise or lower the signal
In short: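 HepG2 cells transiently transfected with cis-promoter-driven multiplexed reporter transcription units; reporter mRNA measured 24 h after compound dosing by RT-PCR, 6-FAM primer extension, HpaI digestion and capillary electrophoresis. Bidirectional fit versus DMSO baseline.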

[5] = ATG_M_19_CIS: Attagene CIS-FACTORIAL HepG2 Assay for M19 Transcription Factor (Internal Marker) (AID 2282939); conditions: HepG2 Attagene CIS-FACTORIAL M19 internal marker reporter; actives raise or lower the signal
In short: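 HepG2, MRTU transient transfection, 24 h dosing. Total RNA → RT-PCR → 6-FAM primer extension → HpaI digest → CE fluorescence. Bidirectional curve fit, DMSO negative control.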

[6] = ATG_ERE_CIS: Attagene CIS-FACTORIAL HepG2 Assay for Estrogen Response Element (ERE) (AID 2282940); conditions: HepG2 ERE cis-reporter, Attagene RNA transcript; actives raise or lower the signal
In short: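 After a 24 h chemical treatment, RNA from reporter-transfected HepG2 cells is reverse-transcribed, PCR-amplified and fluorescently labelled. Fragments separated by capillary electrophoresis give reporter signal; DMSO serves as negative control.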

[7] = ATG_Ets_CIS: Attagene CIS-FACTORIAL HepG2 Assay for human Erythroblast Transformation Specific (ETS) (AID 2282941); conditions: HepG2 ETS cis-reporter transcription, actives raise or lower the signal
In short: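 Bidirectional fit versus DMSO of reporter mRNA signal, detected by RT-PCR and capillary electrophoresis in HepG2 cells transiently transfected with cis-element reporters and dosed 24 h.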

[8] = target: Hepatocyte nuclear factor 3-beta (Homo sapiens) (UniProt Q9Y261); assay: ATG_FoxA2_CIS: Attagene CIS-FACTORIAL HepG2 Assay for human Forkhead box A2 (FOXA2) (AID 2282942); conditions: HepG2 cis-reporter transcription factor activity, 24 h; actives raise or lower the signal
Chain of Hepatocyte nuclear factor 3-beta (Homo sapiens) (Q9Y261 whole entry, looked up): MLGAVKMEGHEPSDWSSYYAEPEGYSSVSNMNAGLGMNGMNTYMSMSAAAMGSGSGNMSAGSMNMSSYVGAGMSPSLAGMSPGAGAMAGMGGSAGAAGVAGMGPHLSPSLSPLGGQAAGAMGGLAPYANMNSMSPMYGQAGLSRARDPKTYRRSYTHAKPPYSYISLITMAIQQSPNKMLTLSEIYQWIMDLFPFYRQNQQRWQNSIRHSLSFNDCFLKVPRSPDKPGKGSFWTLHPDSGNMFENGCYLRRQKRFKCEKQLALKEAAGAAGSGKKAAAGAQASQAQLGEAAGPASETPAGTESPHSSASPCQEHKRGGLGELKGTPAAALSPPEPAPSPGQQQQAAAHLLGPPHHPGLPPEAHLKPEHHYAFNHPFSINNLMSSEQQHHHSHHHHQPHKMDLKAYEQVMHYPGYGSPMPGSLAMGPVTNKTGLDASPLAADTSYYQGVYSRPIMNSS
In short: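 HepG2 cells transiently transfected with multiple cis-regulated reporter transcription units, dosed for 24 h. Reporter mRNA measured by RT-PCR, 6-FAM labelling, HpaI digestion and capillary electrophoresis; bidirectional fitting against DMSO baseline.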

[9] = ATG_FoxO_CIS: Attagene CIS-FACTORIAL HepG2 Assay for human Forkhead box O (FoxO) (AID 2282943); conditions: HepG2 Attagene cis-reporter, FoxO element, mRNA; actives raise or lower the signal
In short: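 HepG2, transient MRTU transfection (cis element, endogenous TFs). Dose 24 h. TriZol RNA → oligo(dT) RT → PCR → 6-FAM primer extension → HpaI cut → CE. Gain/loss vs DMSO.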

[10] = ATG_GATA_CIS: Attagene CIS-FACTORIAL HepG2 Assay for human GATA Binding Protein (AID 2282944); conditions: HepG2 GATA cis-element reporter, Attagene multiplex mRNA; actives raise or lower the signal
In short: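 Cells: HepG2, transiently transfected with cis-regulated reporter transcription units. Exposure: 24 h. Detection: RT-PCR plus capillary electrophoresis of FAM-labeled fragments. Analysis: bidirectional, DMSO as baseline.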

[11] = ATG_GLI_CIS: Attagene CIS-FACTORIAL HepG2 Assay for human Zinc Finger Protein GLI1 (AID 2282945); conditions: HepG2, Attagene cis-factorial reporter mRNA, GLI element; actives raise or lower the signal
In short: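 Bidirectional curve fits relative to DMSO, using reporter mRNA levels from RT-PCR plus capillary electrophoresis. Cells were HepG2 transiently carrying cis-regulated reporter constructs, harvested 24 h after dosing.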

[12] = target: Bile acid receptor (Homo sapiens) (UniProt Q96RI1); assay: ATG_IR1_CIS: Attagene CIS-FACTORIAL HepG2 Assay for human Nuclear Receptor Subfamily 1 Group H Member 4 (NR1H4), IR1 submotif (AID 2282946); conditions: IR1 reporter transcription, actives raise or lower the signal
Chain of Bile acid receptor (Homo sapiens) (Q96RI1 whole entry, looked up): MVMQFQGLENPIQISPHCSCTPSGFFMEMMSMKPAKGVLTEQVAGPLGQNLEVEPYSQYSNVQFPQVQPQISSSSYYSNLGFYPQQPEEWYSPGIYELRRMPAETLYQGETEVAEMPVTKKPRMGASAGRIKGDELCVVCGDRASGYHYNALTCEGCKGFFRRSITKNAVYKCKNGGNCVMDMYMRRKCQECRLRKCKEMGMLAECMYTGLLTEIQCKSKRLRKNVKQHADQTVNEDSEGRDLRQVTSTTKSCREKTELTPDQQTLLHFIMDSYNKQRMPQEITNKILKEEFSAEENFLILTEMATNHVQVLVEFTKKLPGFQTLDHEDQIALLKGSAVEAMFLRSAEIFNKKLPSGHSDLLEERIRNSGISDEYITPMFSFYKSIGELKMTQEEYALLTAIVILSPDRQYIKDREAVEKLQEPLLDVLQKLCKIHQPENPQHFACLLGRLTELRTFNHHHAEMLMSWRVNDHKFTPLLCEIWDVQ
In short: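 HepG2 cells transiently transfected with multiplexed cis-element reporter units read endogenous transcription factor activity. After 24 h compound exposure, reporter mRNA was quantified by RT-PCR, fluorescent labelling, HpaI digestion and capillary electrophoresis; bidirectional fitting versus DMSO baseline.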

[13] = ATG_GRE_CIS: Attagene CIS-FACTORIAL HepG2 Assay for human Glucocorticoid Response Elements (GRE) (AID 2282947); conditions: HepG2 GRE cis-reporter, Attagene multiplex mRNA; actives raise or lower the signal
In short: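 Reporter transcripts read by RT-PCR with capillary electrophoresis fluorescence after a 24 h chemical exposure of HepG2 cells transiently transfected with multiple cis-element reporter units. Gain or loss fitted against DMSO.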

[14] = ATG_ISRE_CIS: Attagene CIS-FACTORIAL HepG2 Assay for human Interferon Regulatory Factor 1 (IRF1) binding to an Interferon-Stimulated Response Element (ISRE) (AID 2282948); conditions: HepG2 ISRE cis-reporter (Attagene), mRNA transcription readout; actives raise or lower the signal
In short: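 Uses HepG2 liver cells transfected with cis-regulated reporters and measures mRNA 24 h post-dosing through RT-PCR, primer-extension labelling and capillary electrophoresis, with DMSO as negative control.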

[15] = ATG_M_32_CIS: Attagene CIS-FACTORIAL HepG2 Assay for M32 Transcription Factor (Internal Marker) (AID 2282949); conditions: HepG2 Attagene cis-factorial M32 reporter, mRNA; actives raise or lower the signal;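 also: background control marker of the multiplexed CIS panel rather than a real target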
In short: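 HepG2 human liver cells transiently transfected with cis-promoter-driven multiple reporter transcription units, dosed 24 h. Reporter mRNA quantified by RT-PCR, FAM-labelled primer extension, HpaI digest and capillary electrophoresis; bidirectional fit versus DMSO baseline.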

[16] = ATG_M_06_CIS: Attagene CIS-FACTORIAL HepG2 Assay for M06 Transcription Factor (Internal Marker) (AID 2282950); conditions: HepG2 Attagene CIS-FACTORIAL M06 internal marker reporter; actives raise or lower the signal
In short: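 Measured 24 h post-dosing in transiently transfected HepG2 cells, this internal-marker endpoint reports reporter mRNA via RT-PCR with fluorescent primer extension and capillary electrophoresis. DMSO served as negative control and baseline for bidirectional fitting.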

[17] = target: Hypoxia-inducible factor 1-alpha (Homo sapiens) (UniProt Q16665); assay: ATG_HIF1a_CIS: Attagene CIS-FACTORIAL HepG2 Assay for human Hypoxia Inducible Factor 1 (HIF1A) (AID 2282951); conditions: HepG2 Attagene cis-factorial HIF1a reporter transcription; actives raise or lower the signal
Chain of Hypoxia-inducible factor 1-alpha (Homo sapiens) (Q16665 whole entry, looked up): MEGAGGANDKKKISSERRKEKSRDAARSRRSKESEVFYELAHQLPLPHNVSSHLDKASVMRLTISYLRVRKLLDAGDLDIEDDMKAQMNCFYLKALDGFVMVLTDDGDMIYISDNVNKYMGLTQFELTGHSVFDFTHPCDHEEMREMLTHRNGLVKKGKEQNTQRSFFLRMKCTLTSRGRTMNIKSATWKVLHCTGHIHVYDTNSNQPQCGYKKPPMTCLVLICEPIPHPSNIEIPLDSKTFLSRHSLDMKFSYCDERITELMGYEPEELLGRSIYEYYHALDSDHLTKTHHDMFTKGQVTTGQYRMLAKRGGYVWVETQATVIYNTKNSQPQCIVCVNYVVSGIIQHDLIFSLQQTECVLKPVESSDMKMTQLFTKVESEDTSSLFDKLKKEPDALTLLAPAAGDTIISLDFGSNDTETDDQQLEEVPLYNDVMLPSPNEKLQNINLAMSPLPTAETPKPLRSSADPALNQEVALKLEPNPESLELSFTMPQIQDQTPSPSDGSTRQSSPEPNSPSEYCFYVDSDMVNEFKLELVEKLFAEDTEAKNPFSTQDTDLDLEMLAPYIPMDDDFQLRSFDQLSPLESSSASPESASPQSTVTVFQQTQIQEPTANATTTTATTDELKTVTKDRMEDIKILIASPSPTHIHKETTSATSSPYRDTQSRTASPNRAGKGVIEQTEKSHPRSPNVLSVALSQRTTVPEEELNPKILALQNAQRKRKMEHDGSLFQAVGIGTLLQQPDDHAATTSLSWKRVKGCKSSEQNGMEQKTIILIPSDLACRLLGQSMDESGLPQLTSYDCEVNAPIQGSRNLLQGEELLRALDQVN
In short: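 HepG2 cells transiently transfected with multiplexed cis-promoter reporter units; reporter mRNA read 24 h after dosing by RT-PCR, 6-FAM primer-extension labelling, HpaI digestion and capillary electrophoresis. Bidirectional fit versus DMSO baseline.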

[18] = target: Hepatocyte nuclear factor 6 (Homo sapiens) (UniProt Q9UBC0); assay: ATG_HNF6_CIS: Attagene CIS-FACTORIAL HepG2 Assay for human Hepatocyte Nuclear Factor 6 (HNF6) (AID 2282952); conditions: HepG2 Attagene cis-factorial HNF6 reporter transcription; actives raise or lower the signal
Chain of Hepatocyte nuclear factor 6 (Homo sapiens) (Q9UBC0 whole entry, looked up): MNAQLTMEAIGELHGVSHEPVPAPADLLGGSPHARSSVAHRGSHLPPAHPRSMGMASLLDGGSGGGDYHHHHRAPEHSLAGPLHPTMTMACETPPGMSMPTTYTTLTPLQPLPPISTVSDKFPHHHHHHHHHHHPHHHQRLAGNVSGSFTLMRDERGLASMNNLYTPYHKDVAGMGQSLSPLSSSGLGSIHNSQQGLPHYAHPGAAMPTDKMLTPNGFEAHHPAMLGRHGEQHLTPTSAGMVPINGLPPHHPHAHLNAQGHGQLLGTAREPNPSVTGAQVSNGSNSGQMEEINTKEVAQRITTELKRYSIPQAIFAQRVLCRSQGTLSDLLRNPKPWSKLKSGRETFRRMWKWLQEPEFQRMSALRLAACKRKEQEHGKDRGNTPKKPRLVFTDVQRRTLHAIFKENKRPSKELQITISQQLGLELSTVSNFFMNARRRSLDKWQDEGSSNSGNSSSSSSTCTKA
In short: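 Endogenous transcription factor activity in human HepG2 liver cells was captured through cis-regulated reporter constructs. After 24 h treatment, reporter mRNA was measured by RT-PCR with capillary electrophoresis, and activity was fitted in both directions relative to DMSO.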

[19] = target: Heat shock factor protein 1 (Homo sapiens) (UniProt Q00613); assay: ATG_HSE_CIS: Attagene CIS-FACTORIAL HepG2 Assay for human Heat Shock Transcription Factor 1 (HSE) (AID 2282953); conditions: HepG2 HSE cis-reporter, Attagene RNA transcription; actives raise or lower the signal
Chain of Heat shock factor protein 1 (Homo sapiens) (Q00613 whole entry, looked up): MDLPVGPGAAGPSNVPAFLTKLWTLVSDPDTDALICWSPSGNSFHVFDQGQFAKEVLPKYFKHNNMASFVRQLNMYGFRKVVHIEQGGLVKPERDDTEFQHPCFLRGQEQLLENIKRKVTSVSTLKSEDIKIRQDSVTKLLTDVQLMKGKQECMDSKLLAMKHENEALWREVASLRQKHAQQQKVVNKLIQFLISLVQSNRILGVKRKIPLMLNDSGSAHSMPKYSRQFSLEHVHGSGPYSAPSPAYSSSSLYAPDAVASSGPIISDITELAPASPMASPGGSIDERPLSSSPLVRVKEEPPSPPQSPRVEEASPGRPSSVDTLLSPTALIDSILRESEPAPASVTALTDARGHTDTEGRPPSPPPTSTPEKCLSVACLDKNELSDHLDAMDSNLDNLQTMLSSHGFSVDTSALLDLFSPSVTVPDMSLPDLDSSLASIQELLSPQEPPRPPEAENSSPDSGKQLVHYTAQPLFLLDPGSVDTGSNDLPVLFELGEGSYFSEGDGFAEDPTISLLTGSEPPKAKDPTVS
In short: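 Reporter mRNA induction in HepG2 is measured 24 h after dosing, using transiently transfected multiplexed cis-regulated reporter units. Signal comes from capillary electrophoresis of labelled RT-PCR products, with DMSO as negative control.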

[20] = ATG_MRE_CIS: Attagene CIS-FACTORIAL HepG2 Assay for human Metal Responsive Element (MRE) (AID 2282954); conditions: HepG2 MRE cis-reporter transcription, Attagene multiplex; actives raise or lower the signal
In short: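 Endogenous MRE-dependent transcription read as reporter mRNA in transiently transfected human HepG2 cells at 24 h. RNA reverse-transcribed, PCR-amplified, labelled and resolved by capillary electrophoresis; gain or loss relative to DMSO.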

Measured: AC50

OCC1CO1 (centres undefined)
inactive: all assays above

C=CC(=O)OCC(F)(F)C(F)F
active: [14] 150 µM | [20] 117 µM
inactive: all other assays above

O=P(OCC(Br)CBr)(OCC(Br)CBr)OCC(Br)CBr (centres undefined)
active: [4] 7.19 µM | [14] 10.3 µM | [17] 16.3 µM | [20] 24.9 µM
not listed: [19]
inactive: all other assays above

O=c1ssc(Cl)c1Cl
active: [4] 60.3 µM | [7] 52.1 µM | [11] 59.1 µM | [12] 58.3 µM | [14] 48.6 µM | [20] 49.6 µM
not listed: [19]
inactive: all other assays above

N#Cc1cc([N+](=O)[O-])ccc1N
inactive: all assays above

CCN(CC)C1CCCCC1
inactive: all assays above

CCCCC(CC)COC(=O)c1c(Br)c(Br)c(Br)c(Br)c1C(=O)OCC(CC)CCCC (centres undefined)
inactive: all assays above

C=CC(=O)OCC(CC)(COC(=O)C=C)COC(=O)C=C
active: [1] 100 µM | [2] 22 µM | [4] 26.6 µM | [12] 8.23 µM | [14] 42.4 µM | [20] 9.05 µM
inactive: all other assays above

O=C(O)C(F)(OC(F)(F)C(F)(F)C(F)(F)F)C(F)(F)F (centres undefined)
inactive: all assays above

Cc1c([N+](=O)[O-])cc2c(c1[N+](=O)[O-])C(C)(C)CC2(C)C
not listed: [19]
inactive: all other assays above

Nc1ccc([N+](=O)[O-])cc1Cl
inactive: all assays above

CC(C)(C)c1ccccc1OP(=O)(Oc1ccccc1)Oc1ccccc1
active: [6] 12.4 µM | [12] 26.5 µM | [14] 50.2 µM
not listed: [19]
inactive: all other assays above

Cc1ccc(C(=O)Cl)cc1
inactive: all assays above

c1ccc(OP(Oc2ccccc2)Oc2ccccc2)cc1
active: [6] 72.9 µM
not listed: [12] | [19]
inactive: all other assays above
